Laboratory results published in PubChem BioAssay AID488857 (Sanford-Burnham Center for Chemical Genomics, 2010).
Hit rate of the full screen: of about 1,400 compounds, about 560 (40%) were called active.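 How the source made its calls: active means mean inhibition over duplicate tests at 10 µM above 50%; inactive means the rest.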 So high a share suggests a set chosen from earlier hits. The list shows a part of the results.

Assay: ASC/caspase-1 reporter retest in S. cerevisiae at one dose, specificity check for NALP1 project (AID 488857)
Details: S. cerevisiae ASC/Caspase-1, beta-galactosidase luminescence, 24 h; at 10 µM; active compounds read high

inhibition, inactive:
Cc1c(-c2nc(N)nc(Nc3ccccc3)n2)oc2ccccc12 45.6%
COCCNC(=O)CCc1ccc(S(=O)(=O)Nc2ccc(C)cc2)cc1 25.9%
COc1ccc(C)cc1NC(=O)c1ccc(CN2CCN(c3ccccc3)CC2)cc1 33.5%
Cc1cc(C)c(NC(=O)/C(=C/c2ccccc2)c2ccccc2)c(C)c1 31.6%
CN1/C(=C\C(=O)c2cccs2)C(C)(C)c2ccccc21 40%
CCn1c(=O)cc(SCC(=O)N2CCN(C3CCCCC3)CC2)c2ccccc21 29.9%
COc1ccc(OC)c(N/C(=N/C(=S)Nc2ccccc2)Nc2nc(C)cc(C)n2)c1 34.1%
CC1=NN(c2ccc(C)cc2C)C(=O)C1C(c1cccc(O)c1)C1C(=O)N(c2ccc(C)cc2C)N=C1C (stereo not drawn) 43.8%
COc1cc(Cc2cnc(N)nc2N)cc(OC)c1OC 14.2%
CCCCNc1nc2ccccc2[nH]1 31.2%
CC1=C(C(=O)Nc2ccc(Cl)cc2)C(c2ccncc2)C(C#N)=C(SCC(N)=O)N1 (stereo not drawn) 30.2%
Cc1ccc(N2C(=N)/C(=C3/Nc4ccccc4S3)C(c3ccccc3)C2=O)cc1 (stereo not drawn) 38.5%
CC(OC(=O)Cc1c(F)cccc1Cl)C(=O)NCCC1=CCCCC1 (stereo not drawn) 46.8%
COc1cc(C2Nc3ccccc3C(=O)N2c2ccccc2)ccc1O (stereo not drawn) 15.1%
COc1ccc(NC(=O)C2CCN(C(=O)c3ccc(OC)cc3)CC2)cc1 26.8%
CCc1cccc(OCCN2CCCC2)c1 41.1%
CC(=O)N1CCCc2cc(S(=O)(=O)N3CCc4ccccc4C3)ccc21 45.2%
COc1ccc(CCNC(=O)c2sc3cc(C)ccc3c2Cl)cc1 43.6%
CN(CC(=O)NC(=O)NCc1ccccc1)Cc1cccc(Cl)c1Cl 43.1%
CCOC(=O)/C=C/C(=O)Nc1nccs1 47.1%
N#CC(C#N)=C1C=CC=CN1/C(=C\c1ccccc1Cl)C(=O)c1ccccc1 17.6%
O=C(N/N=C/c1ccc2nccnc2c1)c1ccccc1O 36%
COc1ccc(CCNC(=O)C2CCN(S(=O)(=O)c3ccc(Cl)cc3)CC2)cc1OC 23.4%
C=CCn1c(=O)c2ccc(C(=O)NCc3ccccc3)cc2n(Cc2ccccc2Cl)c1=O 36.4%
CSc1ccc(C(=O)C2CCCN(C(=O)c3ccc4c(c3)no[n+]4[O-])C2)cc1 (stereo not drawn) 19.9%
Cc1cc(C)c(S(=O)(=O)Nc2cc(SCC(=O)O)c(O)c3ccccc23)cc1C 17.9%
COn1c2c(c3c4nonc4ccc31)CCCC2 31.4%
O=C(COC(=O)c1cccs1)Nc1nc(-c2ccccc2)cs1 48.2%
CCN(CC)S(=O)(=O)c1ccc(NS(=O)(=O)c2cccs2)cc1 29.6%
Cc1ncc(S(=O)(=O)c2ccccc2)c(-c2ccccc2Cl)n1 7.65%
O=C(Nc1nc(-c2ccccn2)cs1)c1ccc(Cl)s1 46.2%
Cc1ccc(C)c(NC(=O)CSc2nnc(-c3ccccc3)o2)c1 45.4%

inhibition, active:
CC(CCc1ccccc1)NC(=O)c1cc2sccc2n1C (stereo not drawn) 52%
CCOC(=O)c1ccc(NC(=O)CC2Sc3ncnn3C2=O)cc1 (stereo not drawn) 64.7%
O=[N+]([O-])c1cccc(CNc2ccc3c(c2)CCC3)c1 59.6%
O=C(Nc1ccc(Br)c(Cl)c1)C1CC1 51%
CN(C)c1ccc(N/C=C/C(=O)c2ccccc2)cc1 62.9%
CCC(C)c1ccccc1NC(=O)CN1CCN(C/C=C/c2ccccc2)CC1 (stereo not drawn) 55%
Nc1ccc(C(=O)c2cccs2)cc1 54.2%
CCc1oc2ccccc2c1C(=O)CCN1CCCCC1 66.5%
COc1ccc(/C=C2\COc3ccccc3C2=O)cc1OC 81.6%
N/C(Cc1ccc([N+](=O)[O-])cc1)=N\OC(=O)c1ccccc1Br 71%
CC(=O)Nc1sc2c(c1-c1nc3ccccc3s1)CCN(C(C)C)C2 98%
COc1cc(C)ccc1OCCOCCOc1ccc([N+](=O)[O-])cc1 65.2%
CCCCCCCCCCCCCCCCn1cc[n+](CC(C)=O)c1 80.2%
S=C(NC1CCCCC1)NN(c1ccccc1)c1ccccc1 53.4%
CCOC(=O)c1nn(-c2ccc(C)cc2)cc1C(=O)c1ccccc1 64.8%
O=C(Nc1ccc(-c2cn3ccccc3n2)cc1)c1ccco1 84%
COCCCNCCOc1ccc(C(C)(C)c2ccccc2)cc1 64.7%
O=[N+]([O-])c1ccc(O)c2ncccc12 99%
c1ccc(-c2cccc(-c3ccccn3)n2)nc1 97.2%
Cc1nc(-c2ccccc2)cn2c1nc1ccccc12 59.9%
Cc1sc(NC(=O)c2ccco2)nc1-c1ccccc1 79%
